The values below come from PubChem BioAssay AID1626 (SRMLSC, 2009).

As a reminder, the inhibition is the change of the read-out against control, counted positive when it falls.

The structures appear in SMILES notation. About 2,000 (0.91%) of roughly 220,000 compounds were called active. Roughly 2% stayed inconclusive and do not appear here. Rule as the data show it: inconclusive = inhibition above about 80% without an active follow-up result; inactive = below that; test concentration not stated here. These entries were drawn from the full list. Entries with a potency or affinity are not part of this list.

The assay can be described thus: M. tuberculosis H37Rv growth inhibitors, H37Rv strain (AID 1626).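 Also: bacteria incubated seven days before Alamar blue readout; 0% = bacteria only wells and 100% = bacteria with antibiotic wells.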 The settings on record: hits give high values, concentration not given here.
`O=C(NC1CCS(=O)(=O)C1)C1C2CC3CC(C2)CC1C3` (configuration not stated): the inhibition is 0.76% (inactive).
Regarding `O=C1CCCC(=O)C1Sc1ccc(Cl)cc1`, the inhibition was 3.4% (inactive).
For `COc1ccc(N=C/C=C2\C=C(c3ccccc3)OC(C)(C)O2)cc1`, the inhibition is 76.4% (inactive).
In the case of `CC1(C)OC(c2ccccc2)=C/C(=C/C=Nc2ccccc2)O1`, the inhibition was -2.83% (inactive).
As for `C1CSC2(N1)C1CC3CC2CC(C1)C31NCCS1` (configuration not stated), the inhibition is -4.53% (inactive).
As for `Cc1cc(C)cc(NC(=O)c2ccccc2CC[N+](=O)[O-])c1`, the figure is 58.2% (inactive); as for `O=C(NCCCN1CCN(CCCNC(=O)c2ccc(F)cc2)CC1)c1ccc(F)cc1`, -9.24% (inactive).
As for `CC(C)(C)c1ccc(C(=O)NCCN2CCCC2)cc1`, the figure is -0.48% (inactive).
The same measure for `CCOC(=O)c1ccc(NC(=O)NCCc2ccccc2OC)cc1`: 5.79% (inactive); for `CCN(CC)C(=O)c1c(C)[nH]c(=S)c(C#N)c1-c1ccco1`: -4.78% (inactive).
For `Brc1ccc(-c2cn3cccnc3n2)cc1`, the inhibition is -1.72% (inactive).
Take `Brc1ccc(-c2cn3ccccc3n2)cc1`: the inhibition is -4.5% (inactive).
For `O=C1CCC(=O)N1CNc1cccnc1`, the inhibition is -9.49% (inactive).
The same measure for `O=C1C2=C(CCCC2)C(=O)N1CNc1ccccc1`: -13.7% (inactive).
The same measure for `CCn1c(=S)sc2c(=O)n(-c3ccccc3)c(=S)[nH]c21`: -1.81% (inactive); for `COc1ccc(C(=O)N2CCN(c3ccccc3OC)CC2)cc1`: 0.49% (inactive); for `O=C(O)/C=C/c1ccc(S(=O)(=O)NCc2cccnc2)cc1`: -0.59% (inactive).
For `CN(CC(O)COC(c1ccccc1)c1ccccc1)C1CCCCC1` (configuration not stated), the inhibition was 5.91% (inactive).
As for `CC1CCCC(NC(=O)CSc2ccc(F)cc2)C1C` (configuration not stated), the figure is -2.7% (inactive); as for `Cc1ccccc1Oc1cc(NC(=O)CCCn2nc(C)c([N+](=O)[O-])c2C)cc([N+](=O)[O-])c1`, 4.71% (inactive); as for `Cc1ccc(C)c(Oc2cc(NC(=O)CCCn3nc(C)c([N+](=O)[O-])c3C)cc([N+](=O)[O-])c2)c1`, 5.87% (inactive).
With `Cc1cc([N+](=O)[O-])nn1CCCC(=O)Nc1cc(Oc2ccc(F)cc2)cc([N+](=O)[O-])c1`, the inhibition is 76% (inactive).
`Cc1cc([N+](=O)[O-])nn1CCCC(=O)Nc1cc(Oc2ccccc2)cc([N+](=O)[O-])c1`: the inhibition was 33.1% (inactive).
Consider `Cc1c(Cl)c([N+](=O)[O-])nn1CCCC(=O)Nc1cccc(Cl)c1`, for which the inhibition is -0.67% (inactive).
The same measure for `Cc1nn(CCCC(=O)Nc2cc(Oc3ccccc3)cc([N+](=O)[O-])c2)c(C)c1[N+](=O)[O-]`: 4.46% (inactive).
As for `CN1CCC(C2(O)c3ccccc3CCc3ccccc32)CC1`, the figure is -4.72% (inactive).
For the compound `Cc1ccc(-c2nn(-c3ccccc3)cc2/C=N/NC(=O)CSc2nnc(C)n2-c2ccccc2)cc1`, the inhibition is 5.75% (inactive).
Turning to `COc1cc(NC(=O)CCCc2c[nH]c3ccccc23)cc(OC)c1`, the inhibition was 13% (inactive).
As to `COc1ccc(/C=N/NC(=O)c2cc(C34CC5CC(CC(C5)C3)C4)[nH]n2)cc1OC`, the inhibition is -1.09% (inactive).
As for `COCCN1C(=O)N[C@@H](c2cccc(F)c2)C(C(=O)OC)=C1C`, the figure is -7.87% (inactive); as for `CC(=O)c1ccc(NC(=O)C(NC(=O)c2ccccc2)=C(C)C)cc1`, -4.51% (inactive); as for `Cc1ccc2nc(-c3ccco3)c(Nc3ccccc3)n2c1`, 2.97% (inactive).
As for `Cc1ccc2nc(-c3ccncc3)c(Nc3ccccc3)n2c1`, the figure is 2.3% (inactive); as for `Cc1ccccc1Nc1c(-c2ccncc2)nc2ccc(Cl)cn12`, -2.88% (inactive).
Take `Cc1cccc2nc(-c3ccco3)c(Nc3ccccc3)n12`: the inhibition is -7.83% (inactive).
For `Clc1ccc(-c2nc3ncccn3c2Nc2ccc3c(c2)OCO3)cc1`, the inhibition was 7.95% (inactive).
With `Clc1ccc(-c2nc3cnccn3c2Nc2ccc3c(c2)OCO3)cc1`, the inhibition is 31% (inactive).
As to `Cc1ccc2nc(-c3cccnc3)c(Nc3ccccc3C)n2c1`, the inhibition is 5.59% (inactive).
As for `Cc1cccc2nc(-c3cccnc3)c(Nc3ccccc3)n12`, the figure is -0.36% (inactive); as for `CCN1CCN(C(=O)COc2ccc3c(c2)C(=O)CC2(CCN(C(C)=O)CC2)O3)CC1`, -8.68% (inactive); as for `CCOC(=O)C1CCN(C(=O)CSc2ccc(Cl)cc2)CC1`, 1.63% (inactive).
With `O=C(c1ccc([N+](=O)[O-])c(CS(=O)(=O)c2ccc(Cl)cc2)c1)N1CCCCC1`, the inhibition was 3.1% (inactive).
For `CCOC(=O)CSc1ccc2nnc(CCNS(=O)(=O)c3ccc(C)cc3)n2n1`, the inhibition was 4.15% (inactive).
With `Cc1oc(C(C)(C)C)c(CN2CCCC2)c1C(=O)O`, the inhibition is 5.71% (inactive).
As for `Cc1cccc(-c2nnc(SCC#N)n2C)c1`, the figure is 1.96% (inactive); as for `CCOC(=O)c1cc(C(C)(C)C)nc(SC)c1C#N`, 0.56% (inactive).
As for `COc1ccc(C(O)P(=O)(OCC(C)C)OCC(C)C)c(OC)c1` (configuration not stated), the figure is 5.08% (inactive); as for `Cc1cc(C)n2nc(C(=O)Nc3nccs3)nc2n1`, -4.36% (inactive).
With `O=c1c2c3c(sc2nc2sc(CN4CCOCC4)cn12)CCCC3`, the inhibition is -5.88% (inactive).
Turning to `CC(=O)Nc1c(C(=O)C2CC2)oc2ccccc12`, the inhibition was 8.66% (inactive).
On to `O=C(O)CCSCC(=O)Nc1c(C(=O)C2CC2)oc2ccccc12`, for which the inhibition is -2.71% (inactive).
As for `CC1(C)Cc2ccccc2C(N/N=C/c2ccc([N+](=O)[O-])cc2)=N1`, the figure is 3.59% (inactive); as for `CSCCC(NC(=O)c1ccc([N+](=O)[O-])cc1Cl)C(=O)OCC(=O)NCCCc1ccccc1` (configuration not stated), -2.31% (inactive); as for `Cc1cnc(C(=O)Nc2ccccc2-c2ccc(C)o2)cn1`, -0.7% (inactive).
Regarding `CC(=O)Nc1ccccc1-c1ccc(C)o1`, the inhibition is -8.39% (inactive).
Consider `CCC(=O)N(C)CCc1cc2c(c(OC)c1/C=N/NC(=O)[C@H]1C[C@@H]1c1ccccc1)OCO2`, for which the inhibition is -2.15% (inactive).
The same measure for `CN(C)c1ccc(NC(=S)NC(=O)/C=C/c2ccc(Cl)cc2)cc1`: 5.85% (inactive); for `COc1cc(C(CCN2CCCCC2)c2c(OC)cc(OC)c3c(C)cc(=O)oc23)cc(OC)c1OC` (configuration not stated): -3.67% (inactive).
As for `COc1cc(C(CCN2CCOCC2)c2c(OC)cc(OC)c3c(C)cc(=O)oc23)cc(OC)c1OC` (configuration not stated), the figure is -15.3% (inactive); as for `COc1cc(C(CCN2CCCC2)c2c(OC)cc(OC)c3ccc(=O)oc23)cc(OC)c1OC` (configuration not stated), -13% (inactive).
As for `COc1cc(C(CCN2CCCC2)c2c(OC)cc(OC)c3c(C)cc(=O)oc23)cc(OC)c1OC` (configuration not stated), the inhibition was -6.56% (inactive).
As for `Cn1nc(-c2ccc(OCC(N)=O)cc2)c2ccccc2c1=O`, the figure is 9.43% (inactive); as for `O=S(=O)(Nc1ccc(-c2cn3ccsc3n2)cc1)c1ccc2c(c1)OCCO2`, -7.36% (inactive).
Consider `O=C(O)c1cccc(CSc2ncn[nH]2)c1`, for which the inhibition was 3.99% (inactive).
On to `Cc1ccc(-n2cc(CN(C)Cc3nccn3C)c(-c3ccc(F)cc3)n2)cc1`, for which the inhibition is 60.4% (inactive).
For the compound `CN(Cc1ncc[nH]1)Cc1cn(-c2ccccc2)nc1-c1ccc2c(c1)OCO2`, the inhibition was 6.67% (inactive).
As for `Cc1ccc(-n2cc(CN(C)CCc3cn[nH]c3)c(-c3cccc(C)c3)n2)cc1`, the inhibition was 6.61% (inactive).
For `CN(Cc1cn(-c2ccccc2)nc1-c1ccc2c(c1)OCO2)Cc1nccn1C`, the inhibition was 2.66% (inactive).
On to `CCn1ccnc1CNCc1cn(-c2cc(C)ccc2C)nc1-c1ccccc1`, for which the inhibition was 72% (inactive).
The same measure for `Cc1ccc(C)c(-n2cc(CNCCCn3cccn3)c(-c3ccccc3)n2)c1`: -1.54% (inactive); for `Cc1ccc(-n2cc(CN3CCN(Cc4nccn4C)CC3)c(-c3cccc(C)c3)n2)cc1`: -0.87% (inactive).
Turning to `CCn1ccnc1CN(C)Cc1cn(-c2ccccc2)nc1-c1ccc(OC)cc1F`, the inhibition was 15% (inactive).
With `CCS(=O)(=O)c1nc(S(=O)(=O)c2ccc(C)cc2)c(NCCCN(C)C)s1`, the inhibition is -3.12% (inactive).
As for `Cc1cccc(C(=O)N(c2ccccn2)C(C)c2ccco2)c1` (configuration not stated), the figure is -1.89% (inactive); as for `CC(c1ccccc1F)n1cc(C(=O)NCc2ccncc2)nn1` (configuration not stated), -6.06% (inactive).
As to `O=C(NNC(=O)c1cc2cc(OC(F)(F)F)ccc2[nH]1)c1cccc(C(F)(F)F)c1`, the inhibition was 0.47% (inactive).
The same measure for `CN(C)S(=O)(=O)c1ccc2c(c1)c(=O)c(C(=O)NCCCN1CCCCCC1)cn2C`: 0.45% (inactive).
As for `O=C(COC(=O)c1ccccc1O)Nc1cc([N+](=O)[O-])ccc1Cl`, the figure is -5.14% (inactive).
Regarding `S=C(NC1CCCCC1)c1ccc2c(c1)OCO2`, the inhibition was 0.26% (inactive).
As for `CCN1CC(CN(C)Cc2cn(-c3ccc(C)cc3)nc2-c2cccc(C)c2)CC1=O` (configuration not stated), the figure is 13.5% (inactive).
Regarding `Cc1ccc(-n2cc(CNCCCn3cccn3)c(-c3cccc(C)c3)n2)cc1`, the inhibition was 69.4% (inactive).
The same measure for `CC(C)OC(=O)c1ccc(NC(=O)c2ccccc2)cc1`: 69.1% (inactive).
The same measure for `CCCCOC(=O)c1ccc(N)cc1`: 78.1% (inactive); for `CCC(=O)Nc1cccc2c1C(=O)N(C)C2=O`: -8.82% (inactive).
The same measure for `COc1ccc(CCNC(=O)Cc2nn(C)c(=O)c3ccccc23)cc1OC`: 1% (inactive); for `Cc1nnc(NC(=O)CSc2nnc(Cc3cccn3C)n2-c2cccc(C(F)(F)F)c2)s1`: 4.46% (inactive).
As for `CC(C)CN(C(=O)COC(=O)c1ccc(-c2ccccc2)cc1)C1CCS(=O)(=O)C1` (configuration not stated), the inhibition is 4.21% (inactive).
Consider `CCc1ccc2[nH]c(=O)c(C(c3nnnn3CCOC)N3CCN(c4ccccc4)CC3)cc2c1` (configuration not stated), for which the inhibition is 2.21% (inactive).
As for `COc1ccc2cc(C(c3nnnn3CCc3ccccc3)N3CCC(O)CC3)c(=O)[nH]c2c1` (configuration not stated), the inhibition is 4.28% (inactive).
As for `O=C(Cn1c(-c2cscn2)nc2ccccc21)Nc1ccc2ccccc2c1`, the figure is 5.71% (inactive); as for `CC(=O)NCCn1c(SCC(=O)c2ccc(Cl)cc2)nc2ccccc2c1=O`, -2.5% (inactive).
Consider `Cc1ccc(NC(=O)c2ccc([N+](=O)[O-])cc2Cl)nc1`, for which the inhibition is 1.78% (inactive).
